# PAX8 inh HTS: PAX8 transcriptional activity inhibition; RMG-I TPO-luciferase reporter, SteadyGlo, 24 h; inhibition, % at 12.6 µM; 360,000 compounds, 1.2% hits;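 active = mean replicate inhibition at least 60% with every replicate also reaching 60%; inconclusive = only one of the two criteria is met; inactive = mean below 60% and not all replicates reaching 60%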;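 note: luciferase light reporting Pax8 driven TPO promoter activity; plate controls were median of neutral control wells for no effect and mitoxantrone controls for full effect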
# TROY signal inh: blocks TROY-dependent signaling in reporter cells; Q293 LMP1-TROYcd NF-kB luciferase reporter, 4 h; 360,000 compounds, 0.98% hits; inhibition, % at 10 µM;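 active = compounds whose plate-normalised and pattern-corrected inhibition of the luciferase reporter signal at the single screening dose is 50% or more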
# LGR2 inh: blocks bursicon-induced cAMP signaling via Drosophila LGR2 | AID 720647 | inhibition, % at 9.99 µM | 380,000 compounds, 0.35% hits | HEK293 LGR2, CRE-luciferase, bursicon-stimulated, 4 h;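 active = drop in luminescence signal, shown as inhibition above about 50% in the replicate tests, limit read from the data, passing the limit was not always enough; inconclusive = probably only some replicates passing the limit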;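 note: agonist challenge used bursicon conditioned medium at about half maximal strength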
# TWEAK Fn14 block: blocks TWEAK-Fn14 interaction in a reporter cell assay. TWEAK-stimulated Fn14 reporter cells, luciferase luminescence, 8 h. 360,000 compounds, 2% hits. inhibition, % at 10 µM; in the data active = inhibition above about 50%
# EWS-Fli block: EWS/Fli transcriptional activity inhibition; A673 NR0B1-luciferase reporter, viability-normalised; inhibition, % at 12.6 µM; 350,000 compounds, 0.67% hits; AID 651661;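 active = mean inhibition of at least 50% after viability correction, with every replicate also passing that limit; inconclusive = mean reaches 50% but only one of two replicates passes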;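 note: firefly luciferase signal divided by Alamar Blue viability fluorescence both relative to DMSO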
# EBV LMP1 NFkB: Epstein-Barr LMP1 NF-kappaB reporter inhibition; inhibition, % at 12.5 µM; 350,000 compounds, 0.69% hits; LMP1-induced NF-kappaB luciferase reporter cells, luminescence; AID 504558; in the data active = inhibition above about 41%; inconclusive = no clear call, values can overlap the other calls;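 note: 0% = neutral control wells and 100% = reference inhibitor control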
# Active calls of the source: *; u = inconclusive; x = not tested or not shown. A selection: hits, their analogues and other compounds. The true share with any hit is near 3.2%.
SMILES,PAX8 inh HTS,TROY signal inh,LGR2 inh,TWEAK Fn14 block,EWS-Fli block,EBV LMP1 NFkB
CN(C)C(=O)c1ccc(-c2ccccc2[C@H]2[C@@H](C#N)N(C(=O)C3CCCCC3)[C@@H]2CO)cc1,6,x,-7,x,1,x
Cc1cc(C(=O)N/N=C/c2cc([N+](=O)[O-])ccc2O)c2ccccc2n1,x,21,15,10,x,9
CSc1nc(-c2ccc(C)cc2)nc(C(Cl)Cl)n1,x,1,x,6,x,60*
CCC(=O)N1[C@H](CO)[C@@H](c2ccccc2)[C@@H]1CN(CC)C(=O)NC1CCCC1,-5,x,11,x,-3,x
C[C@H]1CN([C@@H](C)CO)C(=O)Cc2cc(NC(=O)Nc3ccc(F)cc3)ccc2O[C@H]1CN(C)Cc1ccc(C(F)(F)F)cc1,x,x,1,x,-16,x
CC(=O)c1cccc(NC(=O)/C=C/c2ccc([N+](=O)[O-])s2)c1,24,31,15,84*,48,-90
COc1ccc(Cc2ccccc2C(=O)O)cc1,-8,0,21,6,3,-51
CCC(=O)OCC(=O)N=c1sccn1Cc1ccc(C)cc1,9,-19,-3,6,x,1
COc1ccc(-n2nnnc2S(=O)(=O)Cc2ccc(C(=O)O)cc2)cc1,x,20,x,-7,x,27
CCNc1nc(-c2sc(NC(=O)C(C)(C)C)nc2C)c(-n2cc(-c3ccccc3)nn2)s1,-7,-1,-23,86*,2,x
C=COC(=O)NC1CCc2cc(OC)c(OC)c(OC)c2-c2ccc(SC)c(=O)cc21 (configuration not stated),65*,14,-4,-25,29,-4
CCc1ccc(C(=O)COC(=O)CNC(=O)C2CCCCC2)cc1,x,76*,-32,66*,0,-1
C[C@@H]1CCCCO[C@@H](CN(C)Cc2ccc3c(c2)OCO3)[C@@H](C)CN([C@H](C)CO)C(=O)c2cc(NC(=O)Nc3cccc4ccccc34)ccc2O1,-5,x,-1,x,2,x
Cc1ccc(-n2nc(C(=O)NCc3ccc(C)o3)c3c4ccccc4n(C)c3c2=O)cc1,37,-2,x,16,x,49*
Cc1csc(NC(=O)Cc2ccc(F)cc2)n1,-107,-52,-35,-8,-75,-18
Cc1noc(C)c1NC(=O)Nc1ccc2c(c1)C(=O)N([C@H](C)CO)C[C@H](C)[C@@H](CN(C)CC1CC1)OCCCC[C@@H](C)O2,-43,x,4,x,x,x
Cc1cnc(NC(=O)c2sc3ccccc3c2Cl)s1,6,49,u,85*,72*,17
O=C(C[C@H]1CC[C@@H](NC(=O)C2CCOCC2)[C@@H](CO)O1)Nc1nccs1,-11,x,-4,x,1,x
CC(C)c1ccc(/C=N/Nc2ccc(C(=O)O)cc2)cc1,82*,57*,x,92*,75*,4
CCOC(=O)c1cnc(Nc2nc3ccccc3o2)nc1CSc1nnc(C)s1,-10,13,x,5,x,-10
O=C(Nc1ccc2c(c1)[C@@H]1C[C@H](CC(=O)N3CCc4ccccc4C3)O[C@H](CO)[C@@H]1O2)Nc1ccccc1F,25,x,20,x,-2,x
CC1=NN(c2ccccc2)C(=O)C1=Cc1ccccc1,2,8,2,-9,6,-8
CO[C@@H]1CN(C)C(=O)c2ccc(NS(=O)(=O)c3ccccc3)cc2OC[C@H](C)N(C(=O)NC(C)C)C[C@H]1C,x,x,-5,x,2,x
Cc1c(Nc2cc(Cl)c3nonc3c2[N+](=O)[O-])c(=O)n(-c2ccccc2)n1C,107*,84*,103*,50*,43,10
COc1ccc(CNC(=O)CNS(=O)(=O)c2ccc(Cl)cc2)cc1,39,80*,x,82*,1,2
SMILES,PAX8 inh HTS,TROY signal inh,LGR2 inh,TWEAK Fn14 block,EWS-Fli block,EBV LMP1 NFkB
COc1ccc2c3c(n(C)c2c1)[C@H](CO)N(Cc1ccccc1)CC31CCN(S(=O)(=O)c2ccc(C)cc2)CC1,84*,x,23,x,42,x
Cc1ccsc1C(=O)OCC(=O)N(C)C1CCCCC1,-128,32,10,63*,-44,-18
O=C(Nc1ccc(NC(=O)C2CC2)cc1)c1ccco1,-66,-50,-8,32,-87,-9
O=C(O)c1cccc(-n2cccc2/C=C2/NC(=O)N(c3cccc(Cl)c3)C2=O)c1,-5,-8,14,58*,-2,3
Cc1noc(C)c1NC(=O)N(C)C[C@@H]1Oc2ccc(NS(=O)(=O)c3cccs3)cc2C(=O)N([C@@H](C)CO)C[C@H]1C,x,x,-3,x,0,x
CC(C)C#Cc1ccc2c(c1)O[C@@H](CN(C)C(=O)c1cnccn1)[C@H](C)CN([C@@H](C)CO)S2(=O)=O,x,x,9,x,15,x
O=C(CCCN1C(=O)/C(=C/c2ccc3c(c2)OCO3)SC1=S)Nc1cccc(C(=O)O)c1,-8,31,-4,56*,29,28
C[C@@H]1CN([C@H](C)CO)C(=O)c2cc(NC(=O)c3ccccc3)ccc2O[C@@H](C)CCCCO[C@H]1CN(C)C(=O)Cc1ccccc1,x,x,6,x,31,x
CCc1ccc2c(c1)C(=O)CCC2,21,-7,-18,19,0,22
CCOC(=O)c1sc(NC(=O)c2cncc(Br)c2)nc1C,x,x,-26,x,-53,x
C[C@@H]1CCCCO[C@@H](CN(C)Cc2ccc(C(F)(F)F)cc2)[C@H](C)CN([C@@H](C)CO)C(=O)c2cc(NS(=O)(=O)c3cn(C)cn3)ccc2O1,x,x,-9,x,4,x
CCN1CCN(c2nc(-c3cccs3)nc3ccccc23)CC1,134*,12,-11,-11,-14,-26
CO[C@@H]1CN(C)C(=O)c2cc(NC(=O)Nc3ccccc3Cl)ccc2OC[C@@H](C)N(Cc2ccccc2C(=O)O)C[C@H]1C,-2,x,-19,x,2,x
CNC[C@H]1Oc2c(NC(=O)Nc3ccccc3)cccc2C(=O)N([C@H](C)CO)C[C@@H]1C,73*,x,-8,x,-2,x
COc1cc(C(C)=O)ccc1OCC(O)Cn1nc(C)c(Br)c1C (configuration not stated),-27,-26,-13,-1,-5,62*
CC(O)(c1ccc(F)c(F)c1)c1nc(-c2ccc3ccccc3c2)cs1 (configuration not stated),-10,-4,-14,17,7,x
COc1ccc(S(=O)(=O)N(C)C[C@H]2OCCCC[C@H](C)Oc3ccc(NC(=O)CCC(F)(F)F)cc3C(=O)N([C@@H](C)CO)C[C@H]2C)cc1,-32,x,20,x,-3,x
C[C@@H]1CCCCO[C@@H](CN(C)Cc2ccc(C(F)(F)F)cc2)[C@@H](C)CN([C@@H](C)CO)C(=O)c2cc(NC(=O)Nc3cccc4ccccc34)ccc2O1,7,x,8,x,10,x
C[C@H]1CN([C@@H](C)CO)C(=O)Cc2cc(NS(=O)(=O)c3ccc(Cl)cc3)ccc2O[C@@H]1CN(C)Cc1ccc(Oc2ccccc2)cc1,48,x,16,x,60*,x

# Source: PubChem (several laboratories)
